Source: PubChem BioAssay (NCI)
About 83,000 compounds went through this panel and 20% of them were active in at least one assay; those are over-represented in the sample as a whole.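 Values shown are percent growth following 48 h exposure of cells in 96-well plates to a single concentration of compound; below 10 was considered active.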 Values without a mark were called inactive. Calls of active or inactive are those of the source.

Experiments:
Assay in all cases: NCI-60 one-dose screen, 48 h (100 = growth as untreated, 0 = no growth, -100 = all killed)
Details in all cases: 10 µM unless noted
NCI-H23 lung = test system: NCI-H23 lung
NCI-H226 lung = test system: NCI-H226 lung
NCI-H322M lung = test system: NCI-H322M lung
HOP-62 NSCLC = test system: HOP-62 NSCLC
NCI-H460 lung = test system: NCI-H460 lung
HOP-92 NSCLC = test system: HOP-92 NSCLC
NCI-H522 lung = test system: NCI-H522 lung
A549/ATCC NSCLC = test system: A549/ATCC NSCLC
786-0 renal = test system: 786-0 renal
COLO 205 colon = test system: COLO 205 colon
DU-145 prostate = test system: DU-145 prostate
K-562 leukemia = test system: K-562 leukemia
MALME-3M melanoma = test system: MALME-3M melanoma
MDA-MB-231 breast = test system: MDA-MB-231 breast
RXF 393 renal = test system: RXF 393 renal
SF-268 CNS = test system: SF-268 CNS
SF-295 CNS = test system: SF-295 CNS
SF-539 CNS = test system: SF-539 CNS
UACC-257 melanoma = test system: UACC-257 melanoma
M14 melanoma = test system: M14 melanoma

Row | Compound | growth (NCI-H23 lung) | growth (NCI-H226 lung) | growth (NCI-H322M lung) | growth (HOP-62 NSCLC) | growth (NCI-H460 lung) | growth (HOP-92 NSCLC) | growth (NCI-H522 lung) | growth (A549/ATCC NSCLC) | growth (786-0 renal) | growth (COLO 205 colon) | growth (DU-145 prostate) | growth (K-562 leukemia) | growth (MALME-3M melanoma) | growth (MDA-MB-231 breast) | growth (RXF 393 renal) | growth (SF-268 CNS) | growth (SF-295 CNS) | growth (SF-539 CNS) | growth (UACC-257 melanoma) | growth (M14 melanoma)
1 | CC(C)CCNC(=O)Cn1cccc(NC(=O)OCc2ccccc2)c1=O | 88% | 87.4% | 112% | 93.8% | 102% | 91.5% | 88.2% | 95.6% | 111% | 108% | 109% | 114% | 104% | 107% | 106% | 102% | 107% | 115% | 104% | 116%
2 | O=C(c1ccccc1)C1C(=O)N2C(=S)N(c3ccccc3)C(=O)C2C1c1ccc(Cl)cc1 (stereo not given) | 88.2% | 74.5% | 94.6% | 93.4% | 86.8% | 91.3% | 94% | 101% | 100% | 112% | 109% | 99.1% | 88.1% | 90.4% | 90.4% | 97.5% | 94.2% | 98% | 101% | 96.3%
3 | COC(=O)/C(CCC=C(C)C)=C1\[C@@H](OC(C)=O)C[C@@]2(C)[C@H]1C[C@@H](O)[C@H]1[C@@]3(C)CC[C@H](NCCN)[C@@H](C)[C@@H]3CC[C@@]12C | 88.7% | 83.5% | 83.5% | 93% | 99.6% | 53.1% | 86.9% | 88.9% | 73.5% | 80.3% | 65.4% | -7.67% (active) | 89.4% | 93% | 57.8% | 76.6% | 98.2% | 90.2% | 99.7% | 87%
4 | O=C1C(Cl)=C(Oc2ccccc2)C(=O)c2ccccc21 | 85.9% | 90.8% | 83.1% | 86% | 94.4% | 72.6% | -83.3% (active) | 100% | 94.1% | 32.3% | 122% | 37.2% | 76.3% | 81.4% | 96.8% | 79.3% | 76.6% | 75.2% | 89.9% | 96.2%
5 | COc1ccc2nc(NC(=O)CSc3nnc4n3S(=O)(=O)c3ccccc3N4C)sc2c1 | 94.9% | 103% | 102% | 97.9% | 112% | 90.5% | 70.9% | 77.9% | 103% | 138% | 115% | 91.2% | 120% | 94.5% | -29.4% (active) | 95.8% | 127% | 106% | 82.4% | 101%
6 | CCOC(=O)c1c(C)c2c(n1C)CSc1cc(C(=O)c3ccccc3)c(=O)[nH]c1-2 | 81.7% [100 µM] | 98.3% [100 µM] | 90.5% [100 µM] | 103% [100 µM] | 79.6% [100 µM] | 84.4% [100 µM] | 97.5% [100 µM] | 78.9% [100 µM] | 106% [100 µM] | 117% [100 µM] | 100% [100 µM] | 102% [100 µM] | 90.8% [100 µM] | 87.1% [100 µM] | 134% [100 µM] | 90.8% [100 µM] | 103% [100 µM] | 94.7% [100 µM] | 120% [100 µM] | 108% [100 µM]
7 | S=C1CCSC(=S)N1CCCN1C(=S)CCSC1=S | 81.1% | 101% | 113% | 90.5% | 97.7% | 106% | 5.23% (active) | 97.7% | 44.9% | 64.2% | 73.3% | 29.4% | 74.2% | 75.3% | 57.9% | 87.2% | 105% | 71.6% | 89% | 83.1%
8 | COc1cccc(CNc2ncnc3c2ncn3C2OC(CO)C(O)C2O)c1O (stereo not given) | 7.98% (active) | 31.6% | 11.3% | 1.76% (active) | 45.7% | -32.7% (active) | 8.65% (active) | 23.9% | 7.21% (active) | 24.6% | 0.439% (active) | 6.7% (active) | -1.1% (active) | -46% (active) | -13.3% (active) | 22.8% | -24.5% (active) | -3.39% (active) | 37.6% | 18.5%
